Screening results deposited in PubChem BioAssay by National Center for Advancing Translational Sciences (NCATS).
The list is not random: actives were taken first. Their share in the collection is about 3.7%.
HTT ATP protect: protects HTT-Q103 PC12 cells, measured by ATP; PC12 HTT-Q103 induced, cytoprotection, ATP luminescence, 40 h; Potency, µM (series often up to 56.4 µM), without a hit: cytoprotection (ATP increase), most hits filed as activators; 230,000 compounds, 0.14% hits; also: % of control where 0% means no effect; nearly all actives have a fitted effect of over 45% in size
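PC12 cells with ecdysone-inducible HTT exon 1 Q103-GFP, induced with 100 nM tebufenozide and co-treated with library compounds in a dose series (1536-well, 1500 cells/well). Cytoprotection read as ATP content by ATPlite luminescence.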
Tau fibril ThT: inhibitors of human tau fibril formation, thioflavin T binding; 270,000 compounds, 2.1% hits; P10636; recombinant tau K18 P301L, heparin-induced fibrillization, ThT fluorescence; Potency, µM (doses to about 57.4 µM), inactives show at the top dose activity, negative = inhibition, usual class: inhibitors; also: % is scaled to controls: 0 for no effect and ±100 for the full control effect; nearly all actives have a fitted effect of over 55% in size
Target sequence (P10636 561-689 P618L limits assumed): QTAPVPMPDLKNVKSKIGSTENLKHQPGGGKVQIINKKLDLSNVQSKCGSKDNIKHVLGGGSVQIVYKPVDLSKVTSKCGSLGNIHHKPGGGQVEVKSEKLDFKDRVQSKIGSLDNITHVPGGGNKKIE
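In this qHTS, human K18 P301L tau is incubated with compound and heparin for 6 hr at 37 C, and Thioflavin T fluorescence then reports fibril load.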
Tau fluor cs: counter-screen for tau fibril formation inhibitors; tau K18 P301L (four-repeat tau fragment) Alexa594 fluorescence, heparin fibrillization; Potency, µM (doses to about 57.7 µM), for inactives: top-dose activity change, negative = decrease; 280,000 compounds, 0.93% hits; AID 1463; also: % is scaled to controls: 0 for no effect and ±100 for the full control effect; nearly all actives have a fitted effect of over 55% in size
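Human K18 P301L tau (15 uM unlabeled plus 0.24 uM Alexa 594-labeled, final) in 100 mM sodium acetate pH 7 was mixed with compound and 20 uM heparin and incubated 6 hr at 37 C.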
Tau FP inhib: blocks human tau fibril formation measured by polarization; P10636; K18 P301L tau heparin fibrillization, Alexa594 FP, 6 h; Potency, µM (highest dose often 57.7 µM), without a hit: at the top dose activity, negative = inhibition, most hits filed as inhibitors; 280,000 compounds, 0.39% hits; also: % is scaled to controls: 0 for no effect and ±100 for the full control effect; nearly all actives have a fitted effect of over 55% in size
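Human K18 P301L fragment (15 uM unlabeled plus 0.24 uM Alexa 594-labeled) in 100 mM sodium acetate pH 7 with compound, aggregation induced by 20 uM heparin for 6 hr at 37 C. ThT (30 uM) added for 1 hr, then Alexa 594 FP read.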
HTT aggregate: reduces HttQ103-GFP aggregates in PC12 cells; PC12 HttQ103-GFP aggregates, Acumen cytometry, 40 h; Potency, µM (doses to about 46.1 µM), for the others: at the highest dose activity change, negative = inhibition, hits mostly inhibitors; 220,000 compounds, 1.1% hits; AID 1688; also: % is scaled to controls: 0 for no effect and ±100 for the full control effect; nearly all actives have a fitted effect of over 60% in size
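PC12 cells with ecdysone-inducible HTT exon1 Q103-GFP, induced by 100 nM tebufenozide, given compounds in a concentration series. GFP aggregates (1–25 um, 6 SD above background) counted in lysates by laser-scanning cytometry, 488 nm excitation.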
Numbers without * were called inactive; u = inconclusive; x = no result shown; [ ] = dose if it differs, or a comment. Calls follow the shape of the dose curve; as a rule, active = well fitted curve in the direction sought with a large enough effect; inconclusive = small, poorly fitted or top-dose-only effect, or another doubt; inactive = no such curve, though single readings can be large; an effect the other way counts as inactive or inconclusive. Potency is read from the fitted curve at half-maximal effect.

SMILES	HTT ATP protect	Tau fibril ThT	Tau fluor cs	Tau FP inhib	HTT aggregate
COc1cccc(/C=C/c2nc(C#N)c(NCCc3ccc(OC)c(OC)c3)o2)c1	x	u	13µM*[quencher]	u	x
Brc1ccc(-c2csc(N/N=C/c3ccco3)n2)cc1	-39%	16µM*	18µM*[quencher]	-13%	-10%
CCOCCCNC(=O)NC(CCC(C)C)c1c(-n2cccc2)sc2c1CCN(C)C2 (stereo unspecified)	x	1%	1%	-2%	x
COC(=O)C1=C(C(=O)OC)[C@@H]2N(C)c3ccccc3[C@@]23C[C@@H](CO)N(C(=O)c2ccco2)C3=N1	-43%[10 µM]	2%[11.5 µM]	-3%[11.6 µM]	-3%[11.6 µM]	x
CCOc1ccc(S(=O)(=O)NCc2cccn2Cc2cccc(C)c2)cc1	x	6%	-3%	5%	x
CCOC(=O)C1=C(C)n2c(s/c(=C/c3cccc([N+](=O)[O-])c3)c2=O)=NC1c1ccc(O)c(OC)c1 (stereo unspecified)	-101%	14µM*	u	-6%	u
N#CC1=C(N)NC(SCc2ccccc2)=C(C#N)C12CCCC2	x	-14%	u	8%	-13%
COc1cc2cccc(OC)c(=O)c2c(OC)c1OC	-1%	-14%	-6%	-12%	10%
C=C1CCC[C@]2(C)C[C@H]3OC(=O)[C@H](CNCCc4ccccc4OC)C3CC12 (stereo partly specified)	-16%	-2%	-1%	0%	x
Cc1cccc(NC(=O)c2c(-c3ccccc3)noc2C)n1	2.2µM*	0%	5%	-3%	-9%
CN(C)c1ccc(N=Nc2ccccc2C(=O)OCC(=O)NC2CCCC2)cc1	-20%[10 µM]	6.3µM*	u	-3%	6.3µM*
COC(=O)c1ccccc1-c1ccc(C(c2c(C)[nH][nH]c2=O)c2c(C)[nH][nH]c2=O)o1	-29%[10 µM]	-3%	-12%	-5%	-33%[9.22 µM]
CCN(CC)S(=O)(=O)c1ccc(C(=O)Nc2cccc(C)c2)cc1	-12%	-4%	-28%	u	u
CCC(=O)Nc1cc(-c2cccc(C)c2)nn1-c1ccccc1	x	3%	-4%	-13%	x
COc1ccc(NC(=O)c2cc(C(C)=O)n3ccccc23)cc1Cl	x	-13%	28µM*[quencher]	u	x
O=C(c1ccc(S(=O)(=O)Cc2ccccc2Cl)c([N+](=O)[O-])c1)N1CCN(c2ccccn2)CC1	-202%	u	u	9%	16µM*
Cc1ccc2[nH]c(=O)c(C(c3nnnn3C3CCCC3)N3CCCc4ccccc43)cc2c1 (stereo unspecified)	9%[10 µM]	u	-27%	11%	35µM*
COc1ccc2c(c1)Sc1ccccc1N2	1%[10 µM]	10µM*	10µM*[quencher]	-11%	7.9µM*
NCS(=O)(=O)O	-7%[10 µM]	x	x	x	x
CCOc1nc(SCCOc2ccccc2)nc(N(C)C)n1	u	-15%	-10%	-2%	0.45µM*
COc1cc(-c2ccc(N=Nc3ccc4c(S(=O)(=O)O)cc(S(=O)(=O)O)c(N)c4c3O)c(OC)c2)ccc1N=Nc1ccc2c(S(=O)(=O)O)cc(S(=O)(=O)O)c(N)c2c1O	-41%	1.6µM*	1µM*[quencher]	2.8µM*	x
Cc1nc(NCCc2ccccc2)c2oc3ccccc3c2n1	-44%	u	-24%	7%	7.9µM*
COc1ccc(/C=C/c2nc(-c3ccccc3O)n[nH]2)cc1OC	-12%[10 µM]	10%	16µM*[quencher]	u	-11%
N#CCc1ccc(NC(=O)/C=C/c2ccc([N+](=O)[O-])o2)cc1	-129%	11µM*	-29%	u	u
COc1ccc(Cl)cc1NC(=O)c1c(NCc2cccnc2)sc2c1CCCC2	x	18µM*	u	-11%	x
SMILES	HTT ATP protect	Tau fibril ThT	Tau fluor cs	Tau FP inhib	HTT aggregate
COC(=O)Cc1sc(-c2ccccn2)nc1-c1ccccc1	1µM*	-8%	-5%	-5%	-5%
COc1cc2oc(-c3ccc(O)cc3)cc(=O)c2c(OC)c1O	-18%[10 µM]	u	-21%	-7%	-19%[9.22 µM]
CC1CCN(S(=O)(=O)c2ccc3nc(Nc4ccc(C#N)cc4)ccc3c2)CC1	x	u	u	14µM*	x
O=C1CSC(=Nc2ccc(Cl)cc2)N1Cc1ccco1	-28%[10 µM]	-8%	-3%	11%	-9%[9.22 µM]
Cc1sc2ncnc(N3CCN(CCOc4ccc(Cl)cc4)CC3)c2c1C	-35%	u	-25%	-10%	2µM*
Cc1cccc(N2CCN(C(=O)Cn3c(=O)c4cccn4c4ccc(F)cc43)CC2C)c1 (stereo unspecified)	x	-13%	-14%	-12%	x
COc1ccc(CC(N)C(=O)NC2C(CO)OC(n3cnc4c(N(C)C)ncnc43)C2O)cc1 (stereo unspecified)	-94%	-5%	-9%	-2%	13µM*
CC(=O)c1ccc(NC(=O)CN(C)S(=O)(=O)c2cccc3nsnc23)cc1	x	-5%	-8%	0%	x
Cc1cc(C)c(S(=O)(=O)NCC(c2ccc(N(C)C)cc2)N2CCc3ccccc32)c(C)c1 (stereo unspecified)	x	u	u	7%	x
CC(C)[C@@H]1NC(=O)[C@H](CCCCN)NC(=O)[C@H](Cc2c[nH]c3ccccc23)NC(=O)[C@H](Cc2ccc(O)cc2)NC(=O)[C@H](C)N(C)C(=O)[C@H](Cc2ccccc2)NC1=O	-12%[1.9 µM]	x	x	x	x
COc1ccc(/C=N\NC(=O)c2cccc(Br)c2)c(OC)c1	13%[10 µM]	-4%	-12%	-3%	-6%[9.22 µM]
COc1c2c(c3c(c1CCC(=O)O)OC(C)(C)C=C3)OC(C)(C)C=C2	-13%[10 µM]	x	x	x	x
CC1(C)Cc2c(C#N)c(N)sc(=S)c2CS1	25%[10 µM]	18µM*	u	-5%	5%
CCOc1ccc2nc3sc(C(=O)N4CCN(C)CC4)c(N)c3cc2c1	-18%	13µM*	u	9%	u
CCCCc1nc2c(c3c1C[C@H](C)OC3)CN(C(=O)NCc1ccco1)CC2	8%[10 µM]	-12%[11.5 µM]	-15%[11.6 µM]	0%[11.6 µM]	x
CCC(=O)NC1=C(Cl)C(=O)C(NC(=O)CC)=C(Cl)C1=O	-21%[10 µM]	2µM*	u	3.5µM*	-15%[9.22 µM]
COC(=O)c1c(NC(=O)C2SC(=NC3CCCCC3)C(C(N)=O)=C2N)sc2c1CCCC2 (stereo unspecified)	-2%[10 µM]	u	16µM*[quencher]	u	10%
O=C(NCc1cccnc1)c1c[nH]c2cc3c(cc2c1=O)OCCO3	-48%	-13%	0%	1%	u
O=C1c2ccccc2C(=O)N1Cc1ccco1	7%	8%	1%	-4%	2%
CC(C)CCn1c(=O)c2sccc2n2c(CCCC(=O)Nc3ccc(C(C)C)cc3)nnc12	x	0%	-12%	-17%	x
CC(C)[C@H]1COC(c2cc(Cl)cc(Cl)c2)=N1	-14%[96.6 µM]	-7%[126 µM]	-16%[126 µM]	-2%[126 µM]	x
Oc1ccc2ccccc2c1/C=N/c1nc2c(s1)CCCC2	15%	32µM*	u	u	-3%
CC(=O)Nc1ccc(N/C=C2/CCCC2=O)cc1	12%[10 µM]	u	-15%	-1%	29%[9.22 µM]
O=C(NN1C(=O)C2C(C1=O)C1C=CC2C12CC2)c1ccncc1 (stereo unspecified)	-42%	10µM*	u	u	2%
COc1cc(NC(=O)COC(=O)CNS(=O)(=O)c2ccc(F)c(F)c2F)cc(OC)c1	3%[10 µM]	0%	-15%	-5%	-2%
CC(C)(CCC(C)(C)c1ccccc1)c1ccccc1	7%[10 µM]	x	x	x	x
Cc1ccc(N=C2NC(=O)/C(=C/c3cccn3C)S2)cc1C	5%[10 µM]	u	-21%	-4%	6%[9.22 µM]
CCc1ccc(NS(=O)(=O)c2ccc3[nH]cc(C(=O)NCc4ccc(C)cc4)c(=O)c3c2)cc1	x	10%	u	3.5µM*	x
